SKKanGAS inh = SKKanGAS growth inhibition; S. pyogenes SKKanGAS, kanamycin growth, BacTiter-Glo, 6 h; inhibition, % at 7.5 µM; 300,000 compounds, 1.3% hits; AID 1662;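 active = mean replicate score, as percent of positive control median, at least 50; inconclusive = mean below 50 but one replicate at or above 50; inactive = mean and every replicate below 50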;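 note: strain carries kanamycin resistance gene driven by streptokinase promoter and grows in 40 µg/ml kanamycin; loss of luminescence reflects streptokinase promoter inhibition or plain growth inhibition; 0% = median of DMSO wells and 100% = positive control at its reference dose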
tim10-1 inh = tim10-1 yeast growth inhibition | S. cerevisiae tim10-1 ts strain growth, BacTiter-Glo, 24 h | inhibition, % at 20 µM | 330,000 compounds, 2.2% hits | AID 463190;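 active = inhibition of at least 40%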;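 note: mutant grown at 25 °C; 0% = DMSO wells with yeast and 100% = wells holding no yeast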
TIM10 inh = TIM10 yeast growth inhibition. 330,000 compounds, 1.4% hits. S. cerevisiae TIM10 strain growth, BacTiter-Glo luminescence, 24 h. AID 463195. inhibition, % at 10 µM;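 active = inhibition of 40% or more at the single tested concentration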;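 note: wild-type TIM10 isogenic control strain grown at permissive 25 °C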
tim23-1 inh = inhibits growth of tim23-1 mutant yeast. AID 463212. inhibition, % at 20 µM. S. cerevisiae tim23-1 growth, BacTiter-Glo luminescence, 24 h. 330,000 compounds, 1.3% hits;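 active = growth inhibition of the mutant yeast at or above 50%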;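 note: temperature-sensitive mutant grown at 25 °C; plate controls were DMSO-treated mutant yeast for no effect and medium wells lacking yeast for full effect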
PfHsp90 yeast 2 = growth inhibition of yeast expressing Plasmodium Hsp90. AID 504621. S. cerevisiae expressing PfHsp90, BacTiter-Glo ATP, 48 h; yeast lacking PDR1 and PDR3 efflux regulators. 310,000 compounds, 0.32% hits. inhibition, % at 9.4 µM;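 active = every replicate shows inhibition above about 80%, whatever the replicate mean, limit read from the data; inconclusive = mean inhibition reaches the set limit but some replicate falls short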;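 note: 0% = DMSO neutral controls and 100% = 20 µM radicicol positive controls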
Calb FLC = affects C. albicans growth with fluconazole; C. albicans CaCi-2 (fluconazole-resistant clinical isolate) + fluconazole, Alamar Blue growth, 48 h; growth inhibition, % (concentration not given with the values); 300,000 compounds, 0.57% hits;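 active = growth inhibition above about 58% in most replicates, limit read from the data, passing the limit was not always enough; inconclusive = exactly half the replicates above a set limit; inactive = most replicates below a set limit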;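 note: all wells also contain fluconazole at 8 µg/ml as a sub-toxic cotreatment; 0% = median of DMSO wells and 100% = median of geldanamycin control wells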
TIM10 conf = confirmation of TIM10 yeast growth inhibitors | shares compounds with TIM10 inh | S. cerevisiae tim10 strain growth, BacTiter-Glo luminescence, 24 h | inhibition, % at 10 µM | 4,600 compounds, 63% hits | AID 463215;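 active = inhibition of yeast growth at or above a set limit in either of two replicates at 10 µM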;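 note: this counterscreen used the strain with wild-type TIM10; 0% = yeast with DMSO and 100% = medium wells lacking yeast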
tim23-1 conf = confirmation of tim23-1 mutant yeast growth inhibitors; AID 463218; 4,400 compounds, 83% hits; inhibition, % at 20 µM; shares compounds with tim23-1 inh; S. cerevisiae tim23-1 growth, BacTiter-Glo luminescence, 24 h;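 active = inhibition above about 39% in either of two replicate wells at 20 µM, limit read from the data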;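 note: temperature-sensitive tim23-1 mutant grown at 25 °C; 0% = DMSO wells with yeast and 100% = medium wells without yeast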
* marks the source's active call; other numbers are inactive results; u = inconclusive; x = not tested or not shown. A selection: hits, their analogues and other compounds. The true share with any hit is near 4.7%.

SMILES	SKKanGAS inh	tim10-1 inh	TIM10 inh	tim23-1 inh	PfHsp90 yeast 2	Calb FLC	TIM10 conf	tim23-1 conf
CCCOc1cccc(C2C(C(=O)c3cccs3)=C(O)C(=O)N2CCN2CCOCC2)c1 (stereo not drawn)	6	2	-11	9	-1	45	x	x
Cc1ccccc1OCC(=O)NCCNC(=O)c1ccccn1	-8	9	-20	9	-28	-12	x	x
Fc1ccc(C2=Nn3c(nnc3-c3n[nH]c4c3CCC4)SC2)cc1	-4	-7	3	7	6	-11	x	x
Cn1c(CNC(=O)c2ccco2)nnc1SCC(=O)Nc1ccccc1Cl	3	-1	6	-2	-15	-1	x	x
O=C1CCCCCN1Cc1nnc(SCc2nc3ccccc3s2)n1-c1ccccn1	-24	23	3	25	x	1	x	x
CN(C)S(=O)(=O)c1ccc(Cl)c(NC(=O)CN2CCCC2)c1	0	3	-1	14	6	-1	x	x
COc1ccc(C/C(N)=N/OC(=O)CCc2ccccc2)cc1	-6	23	71*	72*	-21	-6	83*	78*
CC(C)(C)c1ccc(C(=O)N/N=C/c2cccc(Cl)c2)cc1	1	37	63*	66*	3	9	52*	77*
CCc1cc(=O)n2c([nH]c3ccccc32)c1C#N	43	1	-4	10	-8	-1	x	x
O=C1c2c(O)ccc(O)c2C(=O)c2c(NCCNCCO)ccc(NCCNCCO)c21	x	-31	-186	-46	7	x	x	x
Cc1ccc(C(=O)OCc2nnc(-c3ccccc3)o2)s1	16	29	15	32	x	2	x	x
C/C(=N\Nc1ccc(S(=O)(=O)N2CCCCC2)cn1)c1cccc(Br)c1	x	25	41*	45	0	x	45*	x
O=S1(=O)Nc2c(ccc3cccnc23)-c2ccccc21	112*	29	48*	70*	151*	9	57*	47*
CC1=NN(c2ccc(C(=O)O)cc2)C(=O)/C1=C/c1ccc(-c2ccccc2F)o1	-5	38	43*	62*	1	5	23	39*
Cc1cnc(C(=O)N2CCN(c3ccc(C(F)(F)F)cn3)CC2)cn1	2	2	-1	-5	3	-13	x	x
Cc1ccc(/C=N/NC(=O)c2c(-c3ccccc3)noc2C)c(O)c1	2	36	43*	57*	x	112*	25	42*
O=C(c1ccco1)N1CCN(c2nc(-c3ccc(F)cc3)cs2)CC1	-1	32	44*	82*	4	-6	17	35
C=CCc1ccc(OCc2ccc(C(=O)Nc3ccc(NC(C)=O)cc3)o2)c(OC)c1	6	0	7	-1	-25	-9	x	x
S=C(Sc1ccc(Cl)cc1)Sc1ccc(Cl)cc1	37	28	47*	73*	x	-26	42*	77*
CCSc1ccc(/C(N)=N/OC(=O)c2cccs2)cn1	-5	35	63*	61*	6	5	63*	74*
Cc1ccc(O)c(N=Nc2nccs2)c1	x	26	50*	72*	112*	x	68*	71*
Cc1ccc(-c2nc3ccccc3[nH]2)s1	13	0	40*	51*	26	x	26	71*
CC(=O)Nc1ccc(NC(=O)[C@@H](NC(=O)N2C[C@H]3C[C@@H](C2)c2cccc(=O)n2C3)C(C)C)cc1	2	6	2	-19	1	-1	x	x
Cc1ccc(-n2sc3ccccc3c2=O)cc1	96*	36	65*	59*	-124	2	1	56*
C=CCNC(=S)N1CCN(Cc2ccc3c(c2)OCO3)CC1	1	6	4	9	17	-21	x	x
SMILES	SKKanGAS inh	tim10-1 inh	TIM10 inh	tim23-1 inh	PfHsp90 yeast 2	Calb FLC	TIM10 conf	tim23-1 conf
Cc1ccc(/C=C(\C#N)C(=O)N2CCCC2)c(C)c1	2	38	45*	52*	-15	-13	39*	50*
CCOc1ccc(C2=NNC(c3cccs3)=Nc3ccc(OC)cc32)cc1	12	30	55*	64*	-8	19	43*	70*
N#C/C(=C\c1ccncc1)c1nc2ccccc2[nH]1	0	17	-3	25	-11	6	x	x
Cc1ccc(S(=O)(=O)N2CCCCC2)cc1NC(=O)c1ccc(Cl)nc1	x	3	-10	15	15	x	x	x
O=C(COc1ccccc1Cc1ccccc1)Nc1cccnc1	x	8	-1	33	13	x	x	x
O=C(Nc1nc(-c2ccccc2)cs1)c1cccs1	3	34	44*	53*	6	-32	5	55*
O=C(CCl)N(c1ccccc1)c1c[nH]c2ccccc12	-2	23	20	24	-12	1	x	x
CCn1nnnc1SCC(=O)N(C)C1CCS(=O)(=O)C1 (stereo not drawn)	x	-16	0	-5	-36	x	x	x
COc1ccc2c(c1)[C@@H]1[C@H](CO2)[C@H](c2ccccc2)[C@]2(C)C(=O)Nc3ccc(C)cc3C(=O)N12	x	35	42*	58*	16	x	35*	57*
CCOC(=O)c1c(C)[nH]c(C(=O)COC(=O)COc2ccccc2C=O)c1C	3	23	53*	54*	-20	2	51*	62*
O=C(Nc1nccs1)c1cc2c(s1)CCCCC2	77*	37	46*	58*	47	1	59*	65*
COc1ccc(Br)cc1S(=O)(=O)N1CCCc2ccccc21	4	1	-9	27	4	10	x	x
CC(C)CCn1nnnc1CN1CCN(C(=O)c2ccco2)CC1	0	-12	-17	5	-1	-1	x	x
Cn1c(COc2ccccc2O)[n+](C)c2ccccc21	4	0	13	9	-14	15	x	x
C=CCSC(=C(C#N)C#N)c1cc2c([nH]1)CCCC2	3	29	41*	52*	-26	x	23	62*
CCN(Cc1ccccc1)CC(O)COC(c1ccc(OC)cc1)c1ccc(OC)cc1 (stereo not drawn)	1	36	32	22	-5	0	x	x
CCCn1c2c(c(=N)c3c1CCC3)CCC2	13	-14	5	7	3	-4	x	x
Oc1ccc(Cl)cc1/C=C/c1ccc2cccc(O)c2n1	-39	35	64*	58*	105*	-1	63*	16
CCC(C)(C)C1CCC2(CC1)NC(=O)N(CC(=O)NCCc1ccc(OC)c(OC)c1)C2=O (stereo not drawn)	x	1	16	8	-32	x	x	x

Screens deposited in PubChem BioAssay by several laboratories.
